Data taken from PubChem BioAssay (NCATS).
Records with an inconclusive call do not appear. Where a call stands in place of a potency, no number is given. Active and inactive are the calls of the source. Calls come from the whole dose curve; as a rule, active = well fitted inhibition curve with a large enough effect; inconclusive = small, poorly fitted or top-dose-only effect; inactive = flat fitted curve, though single readings scatter.
Potency is the fitted concentration of half-maximal effect.

These compounds were tested against Phospholipid hydroperoxide glutathione peroxidase GPX4 (Homo sapiens) (UniProt P36969) (assay: Primary qHTS Assay for Inhibitors of Recombinant Selenoprotein Glutathione Peroxidase 4 (GPX4) (AID 1845192; note: nearly all actives have a fitted effect of over 65% in size)). Conditions: recombinant GPX4, GR-coupled NADPH fluorescence, 15 min; series mostly up to 50 µM; activity change, negative = inhibition: at the top concentration.
Sequence of Phospholipid hydroperoxide glutathione peroxidase GPX4 (Homo sapiens) (P36969 whole entry, looked up): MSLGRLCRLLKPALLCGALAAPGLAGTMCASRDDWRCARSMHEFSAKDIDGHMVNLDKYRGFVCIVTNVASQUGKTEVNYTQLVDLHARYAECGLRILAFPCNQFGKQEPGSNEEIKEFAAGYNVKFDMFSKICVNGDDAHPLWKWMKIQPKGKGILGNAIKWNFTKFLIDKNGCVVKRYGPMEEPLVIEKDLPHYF
Text: Assay Provider: Elias S.J. Arner MD PhD.
Department of Medical Biochemistry and Biophysics
Karolinska Institutet, Solna, Stockholm, Sweden
Selenoprotein glutathione peroxidases (GPX), like the ubiquitously expressed GPX1 and the ferroptosis modulator GPX4, enact their antioxidant activities by reducing hydroperoxides using glutathione. […] GPX1 and GPX4 inhibitors have thus shown promise as anti-cancer agents. Existing inhibitors are often promiscuous, or modulate GPX activity only indirectly, so novel direct inhibitors identified through screening against GPX1 and GPX4 could be valuable. Here, we developed optimized glutathione reductase (GR)-coupled GPX assays for the biochemical high-throughput screen (HTS) of almost 12,000 compounds with known mechanisms of action. Initial hits were triaged using a GR counter-screen, assessed for isoform specificity using a separate GPX2 assay, and were assessed for general selenocysteine-targeting activity using a thioredoxin reductase (TXNRD1) assay. With this suite of assays, we identified novel GPX1/GPX2- and GPX4-specific inhibitors and can here present a validated pipeline for future discovery research for selenoprotein-targeting agents.
SEQUENCE No. (e.g., 1, 2, 3, etc.); […] (e.g., Cells, Incubation, Reagent, etc.); VALUE; DESCRIPTION.
1; Reagent 1; 3 uL; 333.33 nM GPx4 enzyme or no enzyme control in 1536-well, black, solid Greiner assay plate.
2; Compound; 25 nL; Kalypsis pin tool (Wako USA) equipped with a 1536-well pin head.
3; Incubation; 30 min; room temperature.
4; Reagent 2; 1 uL; 500 nM GR, 5 mM GSH, 2.5 mM NADPH solution
5; Reagent 3; 1 uL; 2.5 mM CHP in 50% EtOH.
6; Detection; Fluorescence; ViewLux microplate reader, excitation 340 nm and emission 450 nm.
7; Incubation; 15 min; room temperature.
8; Detection; Fluorescence; ViewLux microplate reader, excitation 340 nm and emission 450 nm.
NOTES (numbers refer to Sequence numbers above)
1. 3 µL of 333.33 nM GPX4 and 0.016% BSA in assay buffer (50 mM Tris-HCl, 2 mM EDTA (pH 7.5), 150 mM NaCl) was added to columns 3-48 of 1536-well plates using a BioRAPTR Flying Reagent Dispenser (Let's Go Robotics (LGR), Carlsbad, CA). A no-enzyme control (0.01% BSA in TES assay buffer) was added to columns 1-2.
2. 25 nL, library and DMSO controls were added to each well with a pin tool (Kalypsys).
3. The assay plates were incubated for 30 minutes at room temperature.
4. 1 µL of master mix (500 nM glutathione reductase (GR), 5 mM reduced glutathione (GSH), 2.5 mM NADPH in assay buffer) was added.
5. 1 µL of cumene hydroperoxide (CHP) ([2.5 mM] in 50% EtOH) was then added within 5 minutes to initiate the reaction. Final concentrations were: 200 nM GPX4, 1 mM GSH, 0.5 mM CHP, 0.5 mM NADPH, 100 nM GR, 0.01% BSA.
6. Initial fluorescence readout (t=0) at 340/450 nm was measured using a ViewLux multimodal detector (PerkinElmer, Waltham, MA).
8. Endpoint fluorescence readout (t=15) at 340/450 nm was measured 15 min after room temperature incubation.
In the case of `CN[C@@H](C)C(=O)N[C@H]1CCCC[C@H]2CC[C@@H](C(=O)N[C@@H](c3ccccc3)c3cn(CCCCc4ccc(CCCCn5cc([C@@H](NC(=O)[C@@H]6CC[C@@H]7CCCC[C@H](NC(=O)[C@H](C)NC)C(=O)N76)c6ccccc6)nn5)cc4)nn3)N2C1=O`, the “activity change, negative = inhibition” value is reported as -23.7% (inactive). With `CNC[C@H](O)c1cccc(O)c1` the Potency was “inactive”. For `CC(C)(C)NCC(O)c1ccc(O)c(CO)c1` (stereo not given), the Potency was “inactive”. `Clc1cccc(Cl)c1NC1=NCCN1` was tested, and the Potency was “inactive”. For `CCOc1ccn(-c2ccc(F)cc2)c(=O)c1C(=O)Nc1ccc(Oc2ccnc(N)c2Cl)c(F)c1`, the Potency was “inactive”. With `CCCc1nc2c(C)cc(-c3nc4ccccc4n3C)cc2n1Cc1ccc(-c2ccccc2C(=O)O)cc1` the “activity change, negative = inhibition” value was -6.16% (inactive). For `CCN(CC)CCCC(C)Nc1nc(C)cc(Nc2ccc3nc(C)cc(N)c3c2)n1` (stereo not given), the “activity change, negative = inhibition” value was -22.1% (inactive). With `Cc1csc(NC(=O)c2sc3nc4c(c(C(F)(F)F)c3c2N)CCC4)n1` the “activity change, negative = inhibition” value was -11% (inactive). With `c1ccc(-c2nn3c(c2-c2ccnc4cc(OCCN5CCOCC5)ccc24)CCC3)nc1` the “activity change, negative = inhibition” value was 3.46% (inactive). With `NCCc1ccc(O)c(O)c1` the Potency was “inactive”. In the case of `CC(=O)NC(C)c1ccc(Oc2ccc(OC(C)C)cc2)cc1` (stereo not given), the “outcome” value is reported as “inactive [at 100 µM]”. `CCCS(=O)(=O)Nc1ccc(F)c(C(=O)c2c[nH]c3ncc(-c4ccc(Cl)cc4)cc23)c1F` was tested, and the Potency was “inactive”. With `Cc1[nH]c(=O)c(C#N)cc1-c1ccc2nccn2c1` the Potency was “inactive”. With `NC(=O)c1ccc(I)c([N+](=O)[O-])c1` the “activity change, negative = inhibition” value was 0.174% (inactive). For `Cc1ccnc(NS(=O)(=O)c2ccc(NC(=O)Nc3ccc(S(=O)(=O)Nc4nccc(C)n4)cc3)cc2)n1`, the “activity change, negative = inhibition” value was 0.992% (inactive). In the case of `OCCC#Cc1nc(-c2ccc(F)cc2)c(-c2ccncc2)n1CCCc1ccccc1`, the “activity change, negative = inhibition” value is reported as -14.2% (inactive). In the case of `C/C(=C\C(=O)Nc1ccccc1C(=O)O)c1ccc2ccccc2c1`, the Potency is reported as 18 µM (active). For `CCCc1nn(C)c2c(=O)[nH]c(-c3cc(S(=O)(=O)N4CCN(C)CC4)ccc3OCC)nc12`, the Potency was “inactive”. With `CNC(=O)c1ccccc1Sc1ccc2c(/C=C/c3ccccn3)n[nH]c2c1` the Potency was “inactive”. In the case of `O=C(Nc1cccnc1)N1CCC(Cc2cccc(Oc3ccc(C(F)(F)F)cn3)c2)CC1`, the Potency is reported as “inactive”. `CCc1cc(Nc2nccc(-c3c(-c4ccc(OC)c(C(=O)Nc5c(F)cccc5F)c4)nc4ccccn34)n2)c(OC)cc1N1CCC(N2CCN(S(C)(=O)=O)CC2)CC1` was tested, and the “activity change, negative = inhibition” value was 2.93% (inactive). In the case of `Fc1ccc(Cl)cc1-c1nc(Nc2ccncc2)c2nccnc2n1`, the “activity change, negative = inhibition” value is reported as -0.911% (inactive). For `OCCn1cc(-c2cnc3nnn(Cc4ccc5ncccc5c4)c3n2)cn1`, the Potency was 14.3 µM (active). With `Cc1ccc(NC(=O)c2cccc(C(C)(C)C#N)c2)cc1Nc1ccc2ncn(C)c(=O)c2c1` the “activity change, negative = inhibition” value was -26.2% (inactive). In the case of `Cn1cnc([N+](=O)[O-])c1Sc1ncnc2nc[nH]c12`, the Potency is reported as “inactive”. With `C[C@]12CCC(=O)C=C1CC[C@@H]1[C@@H]2[C@@H](O)C[C@@]2(C)[C@H]1CC[C@]2(O)C(=O)CO` the Potency was “inactive”. `OC[C@H](Cc1ccccc1)Nc1nc(Oc2ccc3c(c2)CCC3)nc2c1ncn2Cc1ccc(-c2ccccc2)cc1` was tested, and the “activity change, negative = inhibition” value was -0.66% (inactive). With `CS(=O)(=O)c1ccc(C(=O)Nc2ccc(Cl)c(-c3ccccn3)c2)c(Cl)c1` the Potency was “inactive”. In the case of `CC[C@@H](C)[C@H](NC(=O)[C@H](CC1CCCCC1)NC(=O)c1ccno1)C(=O)N1CCC2(CCc3ccccc32)CC1`, the Potency is reported as “inactive”. For `COc1cc2c(cc1OC)CN(CCc1ccc(NC(=O)c3cccc4c(=O)c5cccc(OC)c5[nH]c34)cc1)CC2`, the Potency was “inactive”. `O=C(O)COCCN1CCN(C(c2ccccc2)c2ccc(Cl)cc2)CC1` (stereo not given) was tested, and the Potency was “inactive”. For `COc1ccc([C@@H]2CC(=O)c3c(O)cc(O[C@@H]4O[C@H](CO[C@@H]5O[C@@H](C)[C@H](O)[C@@H](O)[C@@H]5O)[C@@H](O)[C@H](O)[C@@H]4O)cc3O2)cc1O`, the “activity change, negative = inhibition” value was 0.453% (inactive). For `COc1cc(F)c(F)c(Nc2ccc(I)cc2F)c1NS(=O)(=O)C1(C[C@H](O)CO)CC1`, the Potency was “inactive”. For `NS(=O)(=O)c1cc2c(cc1Cl)NC=NS2(=O)=O`, the Potency was “inactive”. For `CC(C)OC(=O)C1=CN(C(=O)c2ccc(F)c(F)c2)CC(C)(C)c2c1[nH]c1ccccc21`, the “activity change, negative = inhibition” value was 2.17% (inactive). In the case of `Cc1ccc(N(CC2=NCCN2)c2cccc(O)c2)cc1`, the Potency is reported as “inactive”. For `Cc1cc(Nc2nc(N[C@@H](C)c3ncc(F)cn3)ncc2Cl)n[nH]1`, the Potency was “inactive”. `C#Cc1cccc(Nc2ncnc3cc(OCCOC)c(OCCOC)cc23)c1` was tested, and the Potency was “inactive”. In the case of `NC(=O)c1cnccn1`, the Potency is reported as “inactive”. In the case of `CCC(C)n1ncn(-c2ccc(N3CCN(c4ccc(OC[C@H]5CO[C@](Cn6cncn6)(c6ccc(Cl)cc6Cl)O5)cc4)CC3)cc2)c1=O` (stereo not given in full), the “outcome” value is reported as “inactive [at 27.8 µM]”.
